Outcome and AC50 data for three compounds are collected here from PubChem BioAssay (EPA / NIEHS).

Read-out in experiment [1]: solute carrier (SLCO1B1), SLCO1B1 (gene 10599)
The experiment can be described thus: LTEA_HepaRG_SLCO1B1: Life Technologies and Expression Analysis (LTEA) Assay for solute carrier (SLCO1B1) using HepaRG (AID 2283530; active = hit-call score of the fitted dose curve at least 0.9, where 1 is the maximum; inactive = score below 0.9). As to conditions: mRNA level, 48 h; actives raise or lower the signal. A digest of the protocol:
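Differentiated human HepaRG cells were exposed for 48 h in serum-free induction medium to eight half-log concentrations, top 100 uM, in 0.5% DMSO. SLCO1B1 mRNA was measured by qRT-PCR, normalized to ACTB, GAPDH and POLR2A, and fitted bidirectionally against DMSO.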

Read-out in experiment [2]: sulfotransferase 2A1 (SULT2A1), SULT2A1 (gene 6822)
In words: LTEA_HepaRG_SULT2A1: Life Technologies and Expression Analysis (LTEA) Assay for sulfotransferase 2A1 (SULT2A1) using HepaRG (AID 2283531; active = hit-call score of the fitted dose curve at least 0.9, where 1 is the maximum; inactive = score below 0.9). The settings on record: mRNA level, 48 h; actives raise or lower the signal. In a few lines: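 HepaRG human liver cells, 48 h exposure in serum-free induction medium to 8 half-log concentrations topping at 100 µM (0.5% DMSO), duplicate wells. SULT2A1 mRNA measured by TaqMan qRT-PCR, normalized to ACTB/GAPDH/POLR2A; bidirectional fit against DMSO.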

Read-out in experiment [3]: Transforming Growth Factor (TGFA), TGFA (gene 7039)
In words: LTEA_HepaRG_TGFA: Life Technologies and Expression Analysis (LTEA) Assay for Transforming Growth Factor (TGFA) using HepaRG (AID 2283532; active = hit-call score of the fitted dose curve at least 0.9, where 1 is the maximum; inactive = score below 0.9). As to conditions: mRNA level, 48 h; actives raise or lower the signal. A digest of the protocol:
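Differentiated human HepaRG cells, plated 48 h then switched to serum-free induction medium, were exposed in duplicate for 48 h to 8-point half-log series from 100 uM in 0.5% DMSO. TGFA mRNA measured by qRT-PCR, normalized to ACTB/GAPDH/POLR2A, bidirectional fit versus DMSO.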

Read-out in experiment [4]: Transforming Growth Factor (TGFB1), TGFB1 (gene 7040)
The experiment can be described thus: LTEA_HepaRG_TGFB1: Life Technologies and Expression Analysis (LTEA) Assay for Transforming Growth Factor (TGFB1) Transporter using HepaRG (AID 2283533; active = hit-call score of the fitted dose curve at least 0.9, where 1 is the maximum; inactive = score below 0.9). The settings on record: mRNA level, 48 h; actives raise or lower the signal. A digest of the protocol:
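Differentiated HepaRG cells exposed 48 hr in serum-free induction medium to eight half-log concentrations up to 100 uM (0.5% DMSO), duplicate; TGFB1 mRNA by TaqMan qRT-PCR normalised to ACTB, GAPDH, POLR2A; bidirectional fit against DMSO.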

Read-out in experiment [5]: Tumor necrosis factor receptor 1 (TNFRSF1A), TNFRSF1A (gene 7132)
In words: LTEA_HepaRG_TNFRSF1A: Life Technologies and Expression Analysis (LTEA) Assay for Tumor necrosis factor receptor 1 (TNFRSF1A) using HepaRG (AID 2283535; active = hit-call score of the fitted dose curve at least 0.9, where 1 is the maximum; inactive = score below 0.9). As to conditions: mRNA level, 48 h; actives raise or lower the signal. A digest of the protocol: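 Differentiated HepaRG cells in serum-free induction medium, exposed 48 h in duplicate to 8 half-log concentrations up to 100 uM in 0.5% DMSO. TNFRSF1A mRNA by Fluidigm TaqMan qRT-PCR, normalized to ACTB, GAPDH, POLR2A; bidirectional fit.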

Read-out in experiment [6]: Thyroid Hormone Responsive (THRSP), THRSP (gene 7069)
In words: LTEA_HepaRG_THRSP: Life Technologies and Expression Analysis (LTEA) Assay for Thyroid Hormone Responsive (THRSP) using HepaRG (AID 2283536; active = hit-call score of the fitted dose curve at least 0.9, where 1 is the maximum; inactive = score below 0.9). The settings on record: mRNA level, 48 h; actives raise or lower the signal. A digest of the protocol: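 Differentiated human HepaRG cells were exposed in duplicate for 48 h in serum-free induction medium to eight concentrations (top 100 uM, half-log steps, 0.5% DMSO). Expression was quantified by TaqMan qRT-PCR, normalized to ACTB, GAPDH and POLR2A, with bidirectional fitting against DMSO.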

Read-out in experiment [7]: UDP glucuronosyltransferase (UGT1A1), UGT1A1 (gene 54658)
In words: LTEA_HepaRG_UGT1A1: Life Technologies and Expression Analysis (LTEA) Assay for UDP glucuronosyltransferase (UGT1A1) using HepaRG (AID 2283538; active = hit-call score of the fitted dose curve at least 0.9, where 1 is the maximum; inactive = score below 0.9). The settings on record: mRNA level, 48 h; actives raise or lower the signal. A digest of the protocol: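 Human liver HepaRG cultures receive test chemical for 48 h, up to 100 uM in 0.5% DMSO, with phenobarbital induction controls. UGT1A1 mRNA is measured by qRT-PCR and normalized to ACTB, GAPDH and POLR2A.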

Read-out in experiment [8]: UDP glucuronosyltransferase (UGT1A6), UGT1A6 (gene 54578)
In words: LTEA_HepaRG_UGT1A6: Life Technologies and Expression Analysis (LTEA) Assay for UDP glucuronosyltransferase (UGT1A6) using HepaRG (AID 2283539; active = hit-call score of the fitted dose curve at least 0.9, where 1 is the maximum; inactive = score below 0.9). The settings on record: mRNA level, 48 h; actives raise or lower the signal. A digest of the protocol:
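Differentiated HepaRG cells, ~100,000/well, were exposed for 48 h in serum-free induction medium with 0.5% DMSO to 8-point half-log series topping at 100 uM, in duplicate. mRNA measured by Fluidigm TaqMan qRT-PCR, normalized to ACTB, GAPDH and POLR2A.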

Read-out in experiment [9]: X-box binding protein 1 (XBP1), XBP1 (gene 7494)
The experiment can be described thus: LTEA_HepaRG_XBP1: Life Technologies and Expression Analysis (LTEA) Assay for X-box binding protein 1 (XBP1) using HepaRG (AID 2283540; active = hit-call score of the fitted dose curve at least 0.9, where 1 is the maximum; inactive = score below 0.9). As to conditions: mRNA level, 48 h; actives raise or lower the signal. In a few lines: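 Differentiated human HepaRG cells in serum-free induction medium exposed 48 h in duplicate to eight half-log concentrations up to 100 uM in 0.5% DMSO. XBP1 mRNA measured by Fluidigm TaqMan qRT-PCR, normalized to ACTB, GAPDH, POLR2A; bidirectional fitting against DMSO.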

The nature of experiment [10]: LTEA_HepaRG_LDH_cytotoxicity: Cytotoxicity Assessment in the Life Technologies and Expression Analysis (LTEA) Assay (AID 2283563). A digest of the protocol: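 Differentiated HepaRG cells in serum-free induction medium, exposed 48 h in duplicate to 8 half-log concentrations up to 100 uM in 0.5% DMSO. Cytotoxicity from LDH measured in spent medium, fit relative to DMSO.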

The nature of experiment [11]: ATG_XTT_Cytotoxicity: Cytotoxicity Assessment in the Attagene TRANS-FACTORIAL HepG2 Assay (AID 2283584). A digest of the protocol:
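HepG2 cells transiently transfected with GAL4-UAS multiple reporter units, dosed 24 h; cytotoxicity read by XTT as loss of signal versus DMSO baseline.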

Experiment [12] in a line: TOX21_p53_BLA_p3_viability: Viability Assessment in the Tox21 HCT-116 p53 Agonism Beta-lactamase Assay, Phase 3 (AID 2283593).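 Note: cells exposed to compound for 16 h before reading.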 A digest of the protocol:
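HCT-116 cells (4000/well) rested 5 h at 37C, then got DMSO compounds by pin tool (217-fold dilution) for 16 h at 37C, 5% CO2. After the bla read, CellTiter-Glo was added and luminescence read at 30 min, room temperature.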

Experiment [13] addresses Cellular tumor antigen p53 (Homo sapiens) (UniProt P04637). In words: TOX21_p53_BLA_p3_ratio: Tox21 HCT-116 p53 Agonism Beta-lactamase Assay, Ratio, Phase 3 (AID 2283596). In a few lines:
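HCT116 p53-bla cells (4000/well) given compound in DMSO (217-fold dilution) after 5 h, incubated 16 h at 37C. CCF4-AM substrate 2 h at room temperature; 460/530 nm emission ratio, gain fitted against DMSO.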

Experiment [14] can be described thus: TOX21_p53_BLA_p4_viability: Viability Assessment in the Tox21 HCT-116 p53 Agonism Beta-lactamase Assay, Phase 4 (AID 2283597).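 Note: hits lower the luminescence signal meaning cytotoxicity.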 In a few lines: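 HCT-116 p53-bla cells, 4000/well, dosed after 5 h attachment and incubated 16 h at 37 °C, 5% CO2. Viability from CellTiter-Glo ATP luminescence after 30 min at room temperature, taken after the beta-lactamase read; loss of signal indicates cytotoxicity.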

The target in experiment [15] is Cellular tumor antigen p53 (Homo sapiens) (UniProt P04637). In words: TOX21_p53_BLA_p5_ratio: Tox21 HCT-116 p53 Agonism Beta-lactamase Assay, Ratio, Phase 5 (AID 2283599). A digest of the protocol: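 HCT-116 cells carrying a p53-inducible beta-lactamase reporter were seeded at 4000 cells/well and dosed after 5 h with compound in DMSO (217-fold dilution). After 16 h at 37C, CCF4-AM substrate was added for 2 h, and the 460/530 nm emission ratio was scored as gain-of-signal versus DMSO.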
Sequence of Cellular tumor antigen p53 (Homo sapiens) (P04637 whole entry, looked up): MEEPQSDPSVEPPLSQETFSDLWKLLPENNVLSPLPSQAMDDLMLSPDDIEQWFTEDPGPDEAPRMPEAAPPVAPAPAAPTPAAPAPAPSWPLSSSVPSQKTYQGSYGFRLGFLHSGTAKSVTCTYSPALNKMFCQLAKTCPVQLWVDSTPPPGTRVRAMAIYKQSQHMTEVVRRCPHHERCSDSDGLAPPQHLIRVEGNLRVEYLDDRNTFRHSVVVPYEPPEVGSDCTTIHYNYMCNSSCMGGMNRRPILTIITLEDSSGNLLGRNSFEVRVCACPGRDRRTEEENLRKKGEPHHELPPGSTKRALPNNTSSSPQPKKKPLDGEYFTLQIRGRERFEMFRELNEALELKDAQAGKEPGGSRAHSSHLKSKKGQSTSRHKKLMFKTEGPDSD

Experiment [16] is described as follows: TOX21_p53_BLA_p5_viability: Viability Assessment in the Tox21 HCT-116 p53 Agonism Beta-lactamase Assay, Phase 5 (AID 2283600). A digest of the protocol:
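HCT-116 p53 beta-lactamase reporter cells, 4000/well, were exposed to compound (pin transfer, 217-fold dilution) for 16 hours at 37C. Cellular ATP was read by CellTiter-Glo luminescence after 30 min at room temperature.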

For experiment [17], the target named is Cellular tumor antigen p53 (Homo sapiens) (UniProt P04637). In words: TOX21_p53_BLA_p4_ratio: Tox21 HCT-116 p53 Agonism Beta-lactamase Assay, Ratio, Phase 4 (AID 2283601). In a few lines:
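HCT116 cells carrying an inducible beta-lactamase reporter were plated at 4000 cells/well, rested 5 h, then exposed to compounds in DMSO (217-fold dilution) for 16 h at 37C. CCF4-AM substrate was loaded 2 h at room temperature; 460/530 nm emission ratio scored gain-of-signal versus DMSO.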

A short description of experiment [18]: Tanguay_ZF_120hpf_MORT_legacy: (Legacy) Oregon State University Tanguay Lab 120 Hour Post-fertilization zebrafish Assay for Mortality (AID 2283633). A digest of the protocol:
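Dechorionated Tropical 5D wild-type zebrafish embryos, one per well from 6 hpf, static exposure in 0.64% DMSO at 28C until 120 hpf. Mortality scored as binary by brightfield microscopy at 24 and 120 hpf.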

In experiment [19] the target is Cellular tumor antigen p53 (Homo sapiens) (UniProt P04637). The experiment can be described thus: TOX21_p53_BLA_p2_ratio: Tox21 HCT-116 p53 Agonism Beta-lactamase Assay, Ratio, Phase 2 (AID 2283592). In a few lines:
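HCT-116 cells with p53-responsive beta-lactamase reporter, 4000 cells/well, preincubated 5 h, then compound in DMSO (217-fold dilution) for 16 h at 37C. CCF4-AM substrate 2 h at room temperature; 460/530 nm emission ratio fitted upward versus DMSO.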

Results filed as inconclusive are left out. The source made the active and inactive calls. Rule for the calls, unless noted: active = hit-call score of the fitted dose curve at least 0.9, where 1 is the maximum; inconclusive = response in the unintended direction; inactive = score below 0.9.

`CN(C)N=O`: the outcome in [1], in experiment [2], in experiment [3], in [4], in [5] and in [6] was inactive. Moreover, the outcome in experiment [7], in [8], in experiment [9], in experiment [10], in experiment [11] and in experiment [12] was inactive. Also, the outcome in experiment [13], in [14], in experiment [15], in experiment [16], in experiment [17] and in [18] was inactive.

As a reminder, the AC50 is the concentration giving half of the maximal activity seen. Regarding `CCOP(=S)(OCC)SCSP(=S)(OCC)OCC`, the result in [1], in experiment [2], in experiment [3], in experiment [4], in [8] and in experiment [10] was inactive. Moreover, the outcome in [11], in experiment [19], in experiment [12], in experiment [14], in experiment [15] and in [16] was inactive. Besides, the result in experiment [17] and in experiment [18] was inactive. Besides, the AC50 in experiment [5] was 0.214 µM (active); in experiment [6], 50 µM (active); in [7], 14.8 µM (active); in experiment [9] it was 0.245 µM (active).

Consider `CCC(=O)C(CC(C)N(C)C)(c1ccccc1)c1ccccc1` (stereo unspecified), for which the compound was called inactive in experiment [1], in [2], in experiment [3], in [4], in experiment [5] and in [7]. For the same compound, the compound was called inactive in experiment [8], in [9], in experiment [10], in experiment [19], in experiment [13] and in [15]. Further, the result in [17] and in [18] was inactive. Further, the concentration at half-maximal activity (AC50) in experiment [6] is 17.8 µM (active).
